Consider 19 targets from the supplement of paper PMC8387472.

Common to all, as to assay: fraction of 1-bp insertions among edited reads; higher = more 1-bp insertion outcomes
Holding throughout (conditions): mESC; 2uM; 72 h treatment, harvest day 5

Compound in one experiment: Nc1nc2[nH]cc(CCc3ccc(C(=O)N[C@@H](CCC(=O)O)C(=O)O)cc3)c2c(=O)[nH]1 [Pemetrexed]
Compound in experiment [1]: Nc1ncnc2c1c(-c1cnc3[nH]ccc3c1)nn2C1CCCC1
Compound in experiment [2]: O=C(c1cccc(Cl)c1F)N1CCN(Cc2cccc(Nc3nccs3)n2)CC1
Compound in the next experiment: O=C1Cc2c([nH]c3ccc(Br)cc23)-c2ccccc2N1 [Kenpaullone]
Compound in another experiment: O=c1c(-c2ccc(O)cc2)coc2cc(O)cc(O)c12 [Genistein]
Compound in experiment [3]: O=c1cc(N2CCOCC2)oc2c(-c3ccc4c(c3)OCCO4)csc12
Compound in another experiment: S=c1[nH]cnc2nc[nH]c12 [Mercaptopurine (6-MP)]
Compound in experiment [4]: S=c1nc[nH]c2nc[nH]c12 [6-Mercaptopurine (6-MP) Monohydrate]

As for “16.0 (DMSO control at this site: 1-bp insertion 0.172, MH deletion 0.29, edited 0.05) CGGACTGCACACATGGGTAGGATCGTGCACGCGAGGTAGGATCGTGCACGCGAAGTTATTC”, the “fraction of 1-bp insertions among edited reads” value (shortened to “fraction”) turned out to be 0.149 with Pemetrexed; 0.218 in experiment [1]; 0.178 in experiment [2]; 0.198 in the experiment with Kenpaullone; 0.144 with Genistein; 0.19 in experiment [3]. Besides, the “fraction” value with Mercaptopurine (6-MP) was determined as 0.165; in experiment [4] it was 0.166.
On to “27.0 CCAGAATTAGAACATATCATCTGGACCCTTTTCCATCTGGACCCTTTTCCAGCACACCCTG”, for which the “fraction” value in experiment [1] turned out to be 0.169; in the experiment with Kenpaullone, 0.146; in the experiment with Genistein it was 0.183; in experiment [3], 0.158; with Mercaptopurine (6-MP), 0.141; in experiment [4], 0.187.
As for “31.0 (DMSO control at this site: 1-bp insertion 0.315, MH deletion 0.329, edited 0.026) ACCTCCACAGGCTGGGTGGCCCGGAGGCTGGGCGGCCCGGAGGCTGGGCTGGGCGAGTATC”, the “fraction” value with Pemetrexed was 0.0954; in experiment [2], 0.127; in the experiment with Kenpaullone, 0.173; with Genistein, 0.102; in experiment [3] it was 0.138; in the experiment with Mercaptopurine (6-MP) it was 0.178. In addition, the “fraction” value in experiment [4] came to 0.208.
As for “18.0 (DMSO control at this site: 1-bp insertion 0.114, MH deletion 0.789, edited 0.094) GCGCAAGTGCATAAGTTTTTCTTAAGGCGTGCCTTTAAGGCGTGCCTTTGTCGGTCCTGGA”, the “fraction” value was determined as 0.0804 with Pemetrexed; 0.12 in experiment [1]; 0.114 in experiment [2]; 0.134 in the experiment with Kenpaullone; 0.0973 with Genistein; 0.0588 in experiment [3]. For the same target, the “fraction” value with Mercaptopurine (6-MP) was found to be 0.137; in experiment [4], 0.13.
As for “43.0 (DMSO control at this site: 1-bp insertion 0.134, MH deletion 0.714, edited 0.104) AGTTTAACTTACTCCGGCCAAAAAAGAACTGCACCTCTGGAGCGGGTTAGTGGTGGTGGTA”, the “fraction” value with Pemetrexed amounted to 0.101; in experiment [1], 0.0907; in experiment [2], 0.0417; with Kenpaullone it was 0.058; in the experiment with Genistein, 0.0866; in experiment [3] it was 0.0822. Further, the entries for the “fraction” value (in the experiment with Mercaptopurine (6-MP); in experiment [4]) were 0.0946 and 0.122, respectively.
As to “41.0 (DMSO control at this site: 1-bp insertion 0.022, MH deletion 0.754, edited 0.115) AAAGAGACAGCAGGTATGAATCCATCTTCCTGACCCTTGGGACCAGCCGGGGCAGTGAAGC”, the “fraction” value stood at 0.0232 with Pemetrexed; 0.0155 in experiment [1]; 0.0392 in experiment [2]; 0.0338 with Kenpaullone; 0.0158 with Genistein; 0.0195 in experiment [3]. In addition, the “fraction” value is 0.0292 with Mercaptopurine (6-MP) and 0.0487 in experiment [4].
As for “28.0 (DMSO control at this site: 1-bp insertion 0.035, MH deletion 0.77, edited 0.142) TGGTTCTTCCTTTGTAGAGAGTGTTCATCTGGGAATCTGGGACTTGGATGAGACAATCATT”, the “fraction” value came to 0.0369 in the experiment with Pemetrexed; 0.0494 in experiment [1]; 0.0462 in experiment [2]; 0.0461 in the experiment with Kenpaullone; 0.032 with Genistein; 0.0316 in experiment [3]. In addition, the “fraction” value with Mercaptopurine (6-MP) came out at 0.0428; in experiment [4], 0.0506.
Take “0.0 (DMSO control at this site: 1-bp insertion 0.463, MH deletion 0.339, edited 0.14) AGGATTACCGAGACCTACGCGAACCGAAATCGCTGTCCGGTGCGCAAGCAGGGCTGGCGTC”: the “fraction” value with Pemetrexed worked out at 0.375; in experiment [1], 0.623; in experiment [2], 0.624; with Kenpaullone, 0.604; in the experiment with Genistein, 0.453; in experiment [3], 0.395. The “fraction” value with Mercaptopurine (6-MP) is 0.543; in experiment [4], 0.518.
Regarding “29.0 (DMSO control at this site: 1-bp insertion 0.084, MH deletion 0.745, edited 0.133) TTGATGAACTTCCTCTTCTTCTCATGTCTCCGGTCTCCGGTAGGCCACGTGCATGGCCACT”, the “fraction” value with Pemetrexed is 0.0781; in experiment [1], 0.112; in experiment [2] it was 0.119; with Kenpaullone it was 0.11; in the experiment with Genistein, 0.072; in experiment [3] it was 0.0694. Besides, the “fraction” value with Mercaptopurine (6-MP) is 0.105; in experiment [4], 0.115.
As for “47.0 (DMSO control at this site: 1-bp insertion 0.095, MH deletion 0.585, edited 0.118) GAGTGGTCCCGAGCCAGGAACTGTGTGTGTTGCAGGGGGGCAGTAACTCCCCAACTCCCTC”, the “fraction” value came out at 0.0508 with Pemetrexed; 0.158 in experiment [1]; 0.144 in experiment [2]; 0.101 with Kenpaullone; 0.0861 with Genistein; 0.108 in experiment [3]. For the same target, the “fraction” value in the experiment with Mercaptopurine (6-MP) stood at 0.101; in experiment [4] it was 0.142.
Take “22.0 (DMSO control at this site: 1-bp insertion 0.573, MH deletion 0.229, edited 0.045) CTGATGGTTGAAGGATTTAGCCGGGGTCCTAGACGCCGGGGTCCTAGACGAAAGGGCCACG”: the “fraction” value with Pemetrexed turned out to be 0.447; in experiment [2] it was 0.671; with Kenpaullone it was 0.604; in the experiment with Genistein, 0.595; in experiment [3], 0.623; with Mercaptopurine (6-MP) it was 0.587. Further, in experiment [4], the “fraction” value was 0.601.
Turning to “1.0 (DMSO control at this site: 1-bp insertion 0.521, MH deletion 0.323, edited 0.141) GTGTCACAGTGCACGAGTGACGGGATAATGTGCTGACAGGTAATTGATAGGCTTCCAACTT”, the “fraction” value in the experiment with Pemetrexed was 0.486; in experiment [1], 0.73; in experiment [2] it was 0.653; with Kenpaullone, 0.673; with Genistein it was 0.54; in experiment [3], 0.552. For the same target, the “fraction” value with Mercaptopurine (6-MP) was found to be 0.591; in experiment [4], 0.6.
Regarding “3.0 (DMSO control at this site: 1-bp insertion 0.109, MH deletion 0.149, edited 0.09) TGCTAGCGCCCCCACAAAGCGGACCAGCCAGCACTATAGGGAATAAGGCCAACTTGCACCC”, the “fraction” value with Pemetrexed was 0.184; in experiment [1], 0.227; in experiment [2], 0.152; with Kenpaullone it was 0.104; in the experiment with Genistein, 0.116; in experiment [3], 0.13. Moreover, the entries for the “fraction” value (with Mercaptopurine (6-MP); in experiment [4]) were 0.15 and 0.0992, respectively.
As for “20.0 (DMSO control at this site: 1-bp insertion 0.349, MH deletion 0.138, edited 0.084) TACAGGTGTAGACTGGTTACGTGGCTGCGGAATTGACTGGTTACGTGGCTGCGGAATTTTG”, the “fraction” value turned out to be 0.22 with Pemetrexed; 0.456 in experiment [1]; 0.453 in experiment [2]; 0.429 in the experiment with Kenpaullone; 0.278 in the experiment with Genistein; 0.203 in experiment [3]. The results for the “fraction” value (with Mercaptopurine (6-MP); in experiment [4]) were 0.376 and 0.22, respectively.
Regarding “23.0 AGAACAAAGCGCTCATATAACGATATGGGGGGTTATGGGGGGTTGAATTGCTTCAGCACGA”, in experiment [2], the “fraction” value turned out to be 0.008.
In the case of “30.0 (DMSO control at this site: 1-bp insertion 0.074, MH deletion 0.67, edited 0.142) GAGCTGGCATGAGTATTTGTGCCACATGGCTCCCACATGGCTCCACATGCAAGTTTGAAAC”, the “fraction” value was determined as 0.0714 with Pemetrexed; 0.113 in experiment [1]; 0.0986 in experiment [2]; 0.0891 in the experiment with Kenpaullone; 0.0719 in the experiment with Genistein; 0.0702 in experiment [3]. In addition, the results for the “fraction” value (with Mercaptopurine (6-MP); in experiment [4]) were 0.0954 and 0.0905, respectively.
For “44.0 (DMSO control at this site: 1-bp insertion 0.181, MH deletion 0.512, edited 0.123) ACACATACCTTCTTCGAGGCAGCCAGCATGATGAGACAGGTCTCCCACAAACACATCGTGT”, the “fraction” value with Pemetrexed was 0.127; in experiment [1], 0.293; in experiment [2], 0.235; with Kenpaullone, 0.235; with Genistein it was 0.173; in experiment [3], 0.169. Moreover, the “fraction” value worked out at 0.24 in the experiment with Mercaptopurine (6-MP) and 0.188 in experiment [4].
“32.0 (DMSO control at this site: 1-bp insertion 0.03, MH deletion 0.85, edited 0.898) AGAAGTCCAGGATCAGGGGGACTGGGGTCGGGAGGGTGGGGCAGGAAGGAAGCCAGAATCA”: the “fraction” value with Pemetrexed worked out at 0.0205; in experiment [1] it was 0.0205; in experiment [2], 0.0247; with Kenpaullone, 0.0214; with Genistein, 0.0197; in experiment [3], 0.0144. Also, the “fraction” value is 0.0169 with Mercaptopurine (6-MP) and 0.0198 in experiment [4].
Turning to “33.0 (DMSO control at this site: 1-bp insertion 0.008, MH deletion 0.771, edited 0.112) CATTAAGAGCAGCTGCCGGCCCCCAAGTGGACAGAGCTGGCCCTGCTGATTCAACAGTGCA”, the “fraction” value with Pemetrexed stood at 0.0161; in experiment [1], 0.0263; in experiment [2], 0.0349; with Kenpaullone it was 0.0243; with Genistein, 0.0314; in experiment [3] it was 0.0159. For the same target, the “fraction” value is 0.0358 in the experiment with Mercaptopurine (6-MP) and 0.0255 in experiment [4].
